TSHR ag = qHTS Assay for Agonists of the Thyroid Stimulating Hormone Receptor | Thyrotropin receptor (Homo sapiens), P16473 | HEK293-CNG-TSHR cells (CNG channel as cAMP sensor), membrane potential dye, cAMP | Potency, µM (doses to about 57.1 µM), most hits filed as activators | hit rate 0.48% among 73,000; active = well fitted activation curve with a large enough effect in the main read-out, with a control signal flat, not every such curve was filed as active; inconclusive = small, poorly fitted or top-dose-only effect, or a change in a side signal; inactive = no such curve, though single readings can be large or run the other way; reference of the percent scale not stated here;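 note: the control signal comes from parental cells without the receptor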
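HEK 293 cells stably expressing TSHR and a cAMP-gated CNG channel; parental CNG-only cells as counterscreen. Cells preloaded 60 min with membrane potential dye plus 100 uM RO 20-1724, then compound 30 min; fluorescence read at 590 nm.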
FLuc inh = qHTS Assay for Inhibitors of Firefly Luciferase; Luciferin 4-monooxygenase (Photinus pyralis), P08659; purified firefly luciferase, luminescence, 8 min; Potency, µM (series often up to 57.1 µM), hits mostly inhibitors; hit rate 2.2% among 72,000; note: nearly all actives have a fitted effect of over 40% in size
Target sequence (P08659 whole entry, looked up): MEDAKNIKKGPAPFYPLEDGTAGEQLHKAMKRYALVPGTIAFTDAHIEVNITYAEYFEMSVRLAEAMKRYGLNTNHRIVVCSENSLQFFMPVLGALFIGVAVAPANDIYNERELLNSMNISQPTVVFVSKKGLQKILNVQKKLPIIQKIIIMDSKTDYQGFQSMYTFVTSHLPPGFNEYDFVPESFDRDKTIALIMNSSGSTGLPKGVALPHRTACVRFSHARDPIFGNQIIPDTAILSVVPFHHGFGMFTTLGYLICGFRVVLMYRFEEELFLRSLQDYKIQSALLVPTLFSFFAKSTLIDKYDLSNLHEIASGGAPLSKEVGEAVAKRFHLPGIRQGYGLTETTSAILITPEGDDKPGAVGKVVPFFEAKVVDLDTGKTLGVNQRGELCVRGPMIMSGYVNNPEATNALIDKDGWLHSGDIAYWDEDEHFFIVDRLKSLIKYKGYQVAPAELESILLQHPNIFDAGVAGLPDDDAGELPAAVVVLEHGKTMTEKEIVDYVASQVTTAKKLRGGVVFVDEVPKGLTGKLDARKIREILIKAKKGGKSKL
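Inhibition of light generation by firefly luciferase from ATP and luciferin was profiled with concentration-response curves per sample, ATP held at 10 uM within the enzyme's linear range. Plates were read by luminescence after an 8-minute ambient incubation.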
PK Bst = Pyruvate Kinase; purified pyruvate kinase, luminescence ATP production; ribose 5-phosphate activator present at AC10; Potency, µM; hit rate 1.2% among 51,000; AID 361, 2006; in the data active = potency below about 11 µM; inconclusive = mostly about 12 µM to 25 µM;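 the screen sought inhibitors and activators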
HEK293 cAMP cs = qHTS Assay for Agonists of the Thyroid Stimulating Hormone Receptor: Activators of Intracellular cAMP Concentrations in Parental HEK 293 | parental HEK293 CNG cAMP sensor, membrane potential fluorescence | Potency, µM (top dose mostly 57.1 µM), usual class: activators | hit rate 2.5% among 73,000 | AID 938, 2007; note: nearly all actives have a fitted effect of over 55% in size
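Parental HEK 293 cells stably expressing a modified CNG channel (no TSHR) report cAMP rise as membrane depolarization. Membrane potential dye with 100 uM RO 20-1724 was loaded for 60 min at room temperature, then compound added for 30 min; fluorescence read at 590 nm.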
A number is an active result; [ ] = remark or other dose. This is a sample that favours compounds with a hit; in the whole collection about 5.2% have one here. Unless noted, calls come from the whole dose curve; as a rule, active = well fitted curve in the direction sought with a large enough effect; inconclusive = small, poorly fitted or top-dose-only effect, or another doubt; inactive = no such curve, though single readings can be large; an effect the other way counts as inactive or inconclusive.

How did COc1ccc(C2C3=C(N=C4SCC(=O)N42)c2ccccc2CC3)cc1 (stereo unspecified) do in these assays?
TSHR ag: inconclusive; FLuc inh: 25µM; HEK293 cAMP cs: inconclusive

Results for CCOC(=O)C1CCN(CC(=O)N2C(C)CCCC2C)CC1 (stereo unspecified) ?
TSHR ag: inactive; FLuc inh: inactive; PK Bst: inactive; HEK293 cAMP cs: inactive

What do the screens show for `Cn1c(=O)c2c(nc(CN3CCN(c4cccc(Cl)c4)CC3)n2CCc2ccccc2)n(C)c1=O`?
TSHR ag: inconclusive; FLuc inh: inactive; PK Bst: inactive; HEK293 cAMP cs: 7.9µM

How did COc1cc(C(=O)Nc2ccc3c(c2)OCCO3)ccc1OC(C)C do in these assays?
TSHR ag: inactive; FLuc inh: 13µM; PK Bst: inactive; HEK293 cAMP cs: inactive

What do the screens show for `O=C(Nc1nc2ccc(Cl)cc2s1)c1ccc(Br)o1`?
TSHR ag: inactive[11.4 µM]; FLuc inh: 13µM; HEK293 cAMP cs: inactive[11.4 µM]

What do the screens show for `Nc1nc(-c2ccc3c(c2)OCCO3)cs1`?
TSHR ag: inactive; FLuc inh: 25µM; PK Bst: inactive; HEK293 cAMP cs: inactive

What do the screens show for `COCc1cc(=O)n2c(-c3ccc(C)cc3)n[nH]c2n1`?
TSHR ag: inactive[11.4 µM]; FLuc inh: 12.6µM; HEK293 cAMP cs: inactive

How did O=C(Nc1ccc(NC(=O)c2ccco2)nc1)c1ccccn1 do in these assays?
TSHR ag: inactive; FLuc inh: 10µM; HEK293 cAMP cs: inactive

Results for Cc1ccc(Nc2nc(C3CC3)cs2)cc1 ?
TSHR ag: inactive; FLuc inh: 7.94µM; HEK293 cAMP cs: inactive

What do the screens show for `COc1cc(C(=O)Nc2ccc3c(c2)OCCO3)ccc1OC(F)F`?
TSHR ag: inconclusive; FLuc inh: 16µM; PK Bst: inconclusive; HEK293 cAMP cs: inconclusive

What do the screens show for `CC(C)NC(=O)C1CCCN(c2nnc(-n3cccc3)s2)C1` (stereo unspecified)?
TSHR ag: inconclusive; FLuc inh: inactive; HEK293 cAMP cs: inconclusive

What do the screens show for `CC(=O)c1c(N(C)C)ccnc1C(F)(F)F`?
TSHR ag: inactive[11.4 µM]; FLuc inh: inactive; HEK293 cAMP cs: inactive[11.4 µM]

What do the screens show for `Cc1cccc(OCCSc2cc(C)nc(N)n2)c1`?
TSHR ag: inconclusive; FLuc inh: inactive; HEK293 cAMP cs: 32µM

Results for C=C(C)C1Cc2c(C)nn(-c3ccccc3)c2C1 (stereo unspecified) ?
TSHR ag: inconclusive; FLuc inh: inactive; PK Bst: inactive; HEK293 cAMP cs: inconclusive

What do the screens show for `CC1CCCC(C)N1C(=O)c1cc(-c2cccs2)on1` (stereo unspecified)?
TSHR ag: 20µM; FLuc inh: inactive; PK Bst: inactive; HEK293 cAMP cs: inactive

How did CN1CCN(c2nc(-c3ccoc3)nc3ccccc23)CC1 do in these assays?
TSHR ag: 5.01µM; FLuc inh: inactive[2.29 µM]; HEK293 cAMP cs: inactive

What do the screens show for `CC(=O)c1cccc(NC(=O)Oc2ccccc2)c1`?
TSHR ag: inactive; HEK293 cAMP cs: inactive

What do the screens show for `COc1cccc(C(=O)Nc2ncc3c(n2)CC(c2ccc(OC)cc2OC)CC3=O)c1` (stereo unspecified)?
TSHR ag: inconclusive; FLuc inh: inactive; PK Bst: inactive; HEK293 cAMP cs: inconclusive

What do the screens show for `CCN(CC)S(=O)(=O)c1cccc(-c2nnc(SCC(=O)NCCC3=CCCCC3)n2N)c1`?
TSHR ag: inactive; FLuc inh: inactive; PK Bst: inactive; HEK293 cAMP cs: inactive

How did O=C(Nc1nc(-c2ccccn2)cs1)c1ccc(Cl)s1 do in these assays?
TSHR ag: inactive; FLuc inh: inactive; HEK293 cAMP cs: inactive

How did CCC(=O)Nc1cc2c(cc1C(=O)c1ccccc1)OCCO2 do in these assays?
TSHR ag: inactive; FLuc inh: inactive; PK Bst: inactive; HEK293 cAMP cs: inactive

What do the screens show for `COC(=O)c1ccc(Cn2cnc3ccccc3c2=O)cc1`?
TSHR ag: inactive; FLuc inh: inactive; PK Bst: inactive; HEK293 cAMP cs: inactive

How did O=C(Nc1ccc(Oc2ccc(NC(=O)c3ccco3)c(NC(=O)c3ccco3)c2)cc1)c1ccco1 do in these assays?
TSHR ag: inactive; FLuc inh: inactive; PK Bst: inactive; HEK293 cAMP cs: inactive

Results for Cc1ccc(C(=O)Nc2ccc3c(c2)CCC3)o1 ?
TSHR ag: inactive; HEK293 cAMP cs: inactive

Results for O=C(Nc1cccc(F)c1)N1CCCC2(CCN(C(=O)c3ccco3)CC2)C1 ?
TSHR ag: inactive; FLuc inh: inactive[11.4 µM]; HEK293 cAMP cs: inactive

How did CC(C)C(c1nnnn1C1CCCCC1)N1CCc2ccccc2C1 (stereo unspecified) do in these assays?
TSHR ag: inconclusive; FLuc inh: inactive; PK Bst: inactive; HEK293 cAMP cs: 5µM

Results for Cc1noc(C)c1COC(=O)c1cccc(S(=O)(=O)N2CCCCCC2)c1 ?
TSHR ag: inconclusive; FLuc inh: inactive; PK Bst: inactive; HEK293 cAMP cs: 20µM

What do the screens show for `Cc1nc2sc3c(c2c2nc(-c4ccco4)nn12)CCCC3`?
TSHR ag: inconclusive; FLuc inh: inactive; PK Bst: inactive; HEK293 cAMP cs: 32µM

What do the screens show for `CCC(C)C(=O)N1CCc2cc(-c3csc(N)n3)ccc21` (stereo unspecified)?
TSHR ag: inactive; FLuc inh: 10µM; PK Bst: 8.1; HEK293 cAMP cs: inactive

Results for COc1cccc(OC)c1OCCNC[C@@H]1CSc2ccccc2O1 ?
TSHR ag: inconclusive; FLuc inh: inactive; HEK293 cAMP cs: inconclusive

What do the screens show for `O=C(CSc1nnc(-c2ccc(Cl)cc2)n1Cc1ccco1)c1cccs1`?
TSHR ag: inconclusive; FLuc inh: inactive; PK Bst: inactive; HEK293 cAMP cs: 16µM

How did COc1cccc(Cn2c(=O)c(-c3cccc(C#N)c3)nc3cnc(N4CCOCC4)nc32)c1 do in these assays?
TSHR ag: inactive; FLuc inh: inactive[11.4 µM]; HEK293 cAMP cs: inactive

Results for O=C(NC1CCCCC1)c1noc2c1CCCCC2 ?
TSHR ag: inactive; FLuc inh: 20µM; HEK293 cAMP cs: inactive

How did O=C(NCc1ccco1)c1cc(-c2ccc(F)cc2)on1 do in these assays?
TSHR ag: inactive; FLuc inh: inactive; PK Bst: inactive; HEK293 cAMP cs: inactive

Results for Cc1cccnc1Nc1nc(-c2ccc(O)cc2O)cs1 ?
TSHR ag: inactive; FLuc inh: 15.8µM; PK Bst: 1.67; HEK293 cAMP cs: inactive

How did O=C(Nc1ccc(NC(=O)C2CC2)nc1)c1ccccn1 do in these assays?
TSHR ag: inactive; FLuc inh: 20µM; PK Bst: inactive; HEK293 cAMP cs: inactive

How did Cc1coc2c(C)c3oc(=O)c4c(c3cc12)CCC4 do in these assays?
FLuc inh: inactive; PK Bst: inactive; HEK293 cAMP cs: inactive

High-throughput results as filed in PubChem BioAssay.
